# Measurements taken from the supplement of paper PMC10338343.
# ± gives the standard deviation.
# Key:
# [1] = test system: MILI (PIWIL2) piRISC loaded with piRNA #1 (26 nt); experiment: pre-steady-state target cleavage rate (min^-1); guide: piRNA #1 5'p-UGAGGUAGUAGGUUGUAUAGUAUCCA; higher = faster piRNA-guided slicing of the target; details: auxiliary factor: 500 nM mouse GTSF1;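 note: 1 nM active piRISC with 0.1 nM target library at 33 °C single turnover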
# Procedure, shortened: (§1)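 A burst-and-steady-state fit was used to obtain the pre-steady-state cleavage rate. The input data were sequencing reads of uncleaved targets, normalised to depth and to weakly complementary targets, from a […] transcribed, DNA-blocked target RNA library mixed with 1 nM active affinity-purified piRISC holding one synthetic guide, with or without 500 nM GTSF1 partner protein, in HEPES–potassium acetate buffer at 33 °C for 0–8 or 0–960 min. Three trials were pooled and k3 was capped at 0.0001 min^-1.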
# [2] = test system: EfPiwi piRISC loaded with piRNA #1 (26 nt); experiment: pre-steady-state target cleavage rate (min^-1); auxiliary factor: 500 nM Ephydatia muelleri Gtsf1; guide: piRNA #1 5'p-UGAGGUAGUAGGUUGUAUAGUAUCCA; MIWI and MILI are mouse PIWI proteins and EfPiwi is from a freshwater sponge; tags in brackets are library labels; higher = faster piRNA-guided slicing of the target
# Procedure, shortened: as §1
Sequence,pre-steady-state target cleavage rate [1],pre-steady-state target cleavage rate [2]
GGAGACCAUACUAUACAAACUACUACCUCA,0.234 ± 0.017,0.00853 ± 0.0037
GGAGAGGAUACCAUACAACCUACUACCUCA,0.167 ± 0.021,0.0957 ± 0.032
GGAGUGGAUACUAUACAACCUACAACCUCA,0.0801 ± 0.011,0.00468 ± 0.0018
GGAGACCUAUGAUUACAACCUACUACCUCU [g2:g17:cont:t1U],0.00674 ± 0.0025,0.732 ± 0.29
GGAGUGGUUACUAUACAACGUACUACCUCA,0.0218 ± 0.003,0.00485 ± 0.0014
GGAGAGGAUACUAUACAACCUUCUACCUCA,0.0114 ± 0.0024,0.00778 ± 0.0039
GGAGACCAUACUAUACAACCUACUUCGUCA,0.112 ± 0.029,0.00491 ± 0.0039
GGAGACCAUACUAUACAACCUUCUUCCUCA,0.00848 ± 0.0038,0.00613 ± 0.0044
GGAGACGAUACGUAUACAACCUACUACCUCA,0.107 ± 0.013,0.00952 ± 0.0048
GGAGACGAUACUAUUCAAGCUACUACCUCA,0.23 ± 0.015,0.00454 ± 0.002
GGAGACCAUACUUACAACCUACUACCUCA,0.0658 ± 0.012,0.00861 ± 0.0046
GGAGACCUUACUAUACAACCUACUACCACA,0.18 ± 0.018,0.00339 ± 0.0016
GGAGACCUAUCCUAUACAACCUACUACCUCA,0.106 ± 0.011,0.0903 ± 0.032
GGAGACCUAACUAUACAACCUACUACCACA,0.176 ± 0.038,0.00545 ± 0.0034
GGAGACCAAACUAUACAAGCUACUACCUCA,0.179 ± 0.025,0.00675 ± 0.0052
GGAGACGAUACUAUUCAACCUUCUACCUCA,0.0105 ± 0.0025,0.00443 ± 0.0025
GGAGAGGAUACUAUACAACGUACUACGUCA,0.0115 ± 0.0029,0.00349 ± 0.0018
GGAGACGAUACUAUACAACCUAGUACCUCA,0.0648 ± 0.014,0.00506 ± 0.0014
GGAGUGGAAACUAUACAACCUAGUACCUCA,0.055 ± 0.021,0.00276 ± 0.0018
GGAGACCUUACUAUACGACCUACUACCUCA,0.0683 ± 0.0088,0.016 ± 0.0076

Sequence,pre-steady-state target cleavage rate [1],pre-steady-state target cleavage rate [2]
GGAGAGGUUACUAUACUACCUACUACCUCA,0.151 ± 0.011,0.00488 ± 0.0024
GGAGAGGUUACUAUAGAACCUACUACCUCA,0.157 ± 0.018,0.00277 ± 0.0023
GGAGACGAUAGUAUACAACCUACUACCUGA,0.113 ± 0.017,0.0032 ± 0.0023
GGAGUGGAUACUACUACAACCUACUACCUCA,0.193 ± 0.012,0.114 ± 0.038
GGAGACCUAACUAUACAACCUACUAGCUCA,0.0915 ± 0.027,0.00459 ± 0.0036
GGAGACCUAUGAAUACAACCUACUACCUCU [g2:g18:cont:t1U],0.0139 ± 0.0044,0.688 ± 0.25
GGAGACCAUACUAUACAACCUACUACCUCC [g2:g23:cont:t1C],0.187 ± 0.017,0.0109 ± 0.0042
GGAGACGAUACUAUACAAGCUACAACCUCA,0.211 ± 0.018,0.00442 ± 0.0022
GGAGACGAUUGAAUACAACCUACUACCUCA,0.00898 ± 0.0022,0.00528 ± 0.0043
GGAGACCAUGACUAUACAACCUACUACCUCA,0.142 ± 0.021,0.0764 ± 0.029
GGAGUGGAUACUUUACAACGUACUACCUCA,0.0295 ± 0.0029,0.00254 ± 0.0014
GGAGUCGAUACUAUACAACCUACAACCUCA,0.0405 ± 0.0054,0.00324 ± 0.0017
GGAGACCAUACUGAUACAACCUACUACCUCA,0.112 ± 0.014,0.0368 ± 0.013
GGAGACCAUACUAUACAACCUACUAGCUGA,0.0115 ± 0.0056,0.00669 ± 0.0037
GGAGACCAUACUAUACAACCUAAUACCUCA,0.117 ± 0.018,0.00857 ± 0.0039
GGAGAGGAUACUAUACAACCUACACCUCA,0.00718 ± 0.0031,0.00361 ± 0.002
GGAGUGGAUACUAUACAUCCAACUACCUCA,0.00718 ± 0.0021,0.00457 ± 0.0019
GGAGUGGUUUCUAUACAACCUACUACCUCA,0.148 ± 0.0079,0.00603 ± 0.0034
GGAGACGAUACUAUACAACCUAAUACCUCA,0.103 ± 0.015,0.00553 ± 0.0025
GGAGACGAUUCUAUACAACCUUCUACCUCA,0.0216 ± 0.0072,0.00518 ± 0.0027

Sequence,pre-steady-state target cleavage rate [1],pre-steady-state target cleavage rate [2]
GGAGAGGACACUAUACAACCUACUACCUCA,0.185 ± 0.016,0.0224 ± 0.0085
GGAGACGAUACUAAUCAACCUACUACCUCA,0.182 ± 0.015,0.0059 ± 0.0033
GGAGACGAUACUAUUCUACCUACUACCUCA,0.173 ± 0.012,0.00416 ± 0.0035
GGAGAGGAUACUAUACAACCUACUGACCUCA,0.077 ± 0.013,0.00473 ± 0.002
GGAGUGGAUACUAUAGAACCUACUACGUCA,0.0161 ± 0.0041,0.00205 ± 0.0016
GGAGACCUAUGAAAUACAACCUACUACCUCA,0.0221 ± 0.0062,0.00445 ± 0.0038
GGAGAGGAUACUAUACACCUACUACCUCA,0.0354 ± 0.0068,0.0984 ± 0.042
GGAGACGAUACUAUACAACUACUACCUCA,0.0571 ± 0.0061,0.00742 ± 0.0033
GGAGACGAUGCUAUACAACCUACUACCUCA,0.194 ± 0.021,0.00734 ± 0.0042
GGAGAGGAUACUAUACAACCGACUACCUCA,0.00439 ± 0.0027,0.00504 ± 0.002
GGAGACCUUACUAUACAACCUACUACGUGA,0.137 ± 0.024,0.00535 ± 0.0036
GGAGACCUAACUAUACAACGUACUACCUCA,0.0137 ± 0.0057,0.00454 ± 0.0022
GGAGAAGAUACUAUACAACCUACUACCUCA,0.22 ± 0.016,0.0965 ± 0.035
GGAGACCUAUCUAUACAACCUACUACCUCG [g2:g20:cont:t1G],0.11 ± 0.012,0.061 ± 0.024
GGAGACCAUACUAUACCAACCUACUACCUCA,0.0299 ± 0.0075,0.00761 ± 0.0031
GGAGACGAUACUAUACUACCUUCUACCUCA,0.025 ± 0.0053,0.00418 ± 0.0025
GGAGUGCAUACUAUACAACCUUCUACCUCA,0.00996 ± 0.002,0.00467 ± 0.0029
GGAGUGGAUAUAUACAACCUACUACCUCA,0.152 ± 0.01,0.0139 ± 0.0066
